Screening results (PubChem)
An excerpt weighted towards active compounds, which were near 27% of everything screened.
CYP2C9 act: human CYP2C9 activators, primary screen, biochemical, luminescence. activation factor at 5 µM. actives 1.4% (n = 96,000). recombinant CYP2C9, luciferin-H conversion; hits give high values; factor 1 = untreated enzyme, 0 = blocked. Cytochrome P450 2C9 (Homo sapiens), P11712. AID 1024, 2008;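 active = activation factor of 2 or more for CYP2C9 at a 5 µM dose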
sEH act: soluble epoxide hydrolase activators, primary screen, biochemical, human sEH; Bifunctional epoxide hydrolase 2 (Homo sapiens), P34913; purified human sEH enzymatic activity, activator screen; activation, % at 2 µM; actives 0.04% (n = 91,000); AID 717, 2007; in the data active = activation above about 37%
Target sequence (P34913 whole entry, looked up): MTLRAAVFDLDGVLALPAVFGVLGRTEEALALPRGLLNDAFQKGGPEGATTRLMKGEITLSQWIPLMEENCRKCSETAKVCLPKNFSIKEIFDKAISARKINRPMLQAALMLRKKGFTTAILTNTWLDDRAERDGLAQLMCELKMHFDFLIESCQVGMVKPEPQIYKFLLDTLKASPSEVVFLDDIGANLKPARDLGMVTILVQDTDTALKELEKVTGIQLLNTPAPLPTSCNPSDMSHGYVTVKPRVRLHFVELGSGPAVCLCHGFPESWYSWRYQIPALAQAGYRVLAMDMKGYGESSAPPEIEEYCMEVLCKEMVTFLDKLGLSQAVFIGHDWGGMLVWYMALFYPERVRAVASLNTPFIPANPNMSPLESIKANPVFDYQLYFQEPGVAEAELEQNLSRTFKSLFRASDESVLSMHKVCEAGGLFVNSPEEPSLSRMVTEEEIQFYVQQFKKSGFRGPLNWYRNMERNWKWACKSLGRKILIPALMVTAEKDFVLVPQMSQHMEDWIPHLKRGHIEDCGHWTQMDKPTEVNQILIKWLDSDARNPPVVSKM
CYP2C19 activ: human CYP2C19 activators, primary screen, biochemical, luminescence; Cytochrome P450 2C19 (Homo sapiens), P33261; recombinant CYP2C19, luciferin-H EGE luminescence; hits give high values; 0 = fully inhibited enzyme, 1 = untreated enzyme; activation factor at 5 µM; 96,000 tested, under 10 active; AID 1025, 2008;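 active = activation factor of at least 2 at 5 µM in the primary screen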
sEH inh: soluble epoxide hydrolase inhibitors, primary screen, biochemical, human sEH; Bifunctional epoxide hydrolase 2 (Homo sapiens), P34913; recombinant human sEH enzymatic activity assay; inhibition, % at 2 µM; actives 0.34% (n = 91,000); AID 707, 2007; in the data active = inhibition above about 80%
CYP2C19 inhib: blockers of cytochrome P450 2C19 activity – biochemical, luminescence, ADME assay, primary screen | P33261 | actives 21% (n = 96,000) | CYP2C19 Supersomes, luciferin-H EGE luminescence, 30 min | inhibition, % at 5 µM;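 active = CYP2C19 inhibition above a set limit at 5 µM in the primary screen, cut at about 50% in these data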
CYP2C9 inh: blockers of cytochrome P450 2C9 activity – biochemical, luminescence, ADME assay, primary screen | P11712 | CYP2C9 Supersomes, luciferin-H conversion | inhibition, % at 5 µM | actives 20% (n = 96,000);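 active = blocking of liver enzyme CYP2C9 beyond about 50% at 5 µM, limit read from the data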
Hits are given with their value.

For CCOC(=O)c1ccccc1NC(=O)CSc1nnc(Cc2cccn2C)n1-c1ccc(F)cc1 the results were CYP2C9 act inactive, CYP2C19 activ inactive, CYP2C19 inhib inactive and CYP2C9 inh 57.
Cn1cnc2c1c(=O)n(Cc1ccc(F)cc1Cl)c(=O)n2C was read as CYP2C9 act inactive, sEH act inactive, CYP2C19 activ inactive, sEH inh inactive, CYP2C19 inhib inactive and CYP2C9 inh inactive.
For Cc1ccc(NC(=O)c2ccc(CSc3nnc(-c4ccncc4)n3C)cc2)cc1 the results were CYP2C9 act inactive, sEH act inactive, CYP2C19 activ inactive, sEH inh inactive, CYP2C19 inhib inactive and CYP2C9 inh 65.8.
Screening Cc1sc2ncn(-n3c(C)ccc3C)c(=O)c2c1C returned CYP2C9 act inactive, sEH act inactive, CYP2C19 activ inactive, sEH inh inactive, CYP2C19 inhib inactive and CYP2C9 inh inactive.
`COc1ccc(-c2nn(C)c(=O)c3ccccc23)cc1NS(C)(=O)=O` gave CYP2C9 act inactive, sEH act inactive, CYP2C19 activ inactive, sEH inh inactive, CYP2C19 inhib inactive and CYP2C9 inh 50.8.
`O=C(O)c1c2c(nc3ccc(S(=O)(=O)N4CCC(C(=O)NC5CCCC5)CC4)cc13)CCCCC2` gave CYP2C9 act inactive, CYP2C19 activ inactive, CYP2C19 inhib inactive and CYP2C9 inh 51.8.
Screening CCn1cc(C(=O)OCC(=O)Nc2cc(S(=O)(=O)N(C)C)ccc2C)c(=O)c2ccc(C)nc21 returned CYP2C9 act inactive, sEH act inactive, CYP2C19 activ inactive, sEH inh inactive, CYP2C19 inhib inactive and CYP2C9 inh inactive.
`O=C1C2C3C=CC([C@@H]2C(=O)N1C1CCCCC1)[C@H]1C(=O)N(C2CCCCC2)C(=O)C31` (stereo partly specified) gave CYP2C9 act inactive, sEH act inactive, CYP2C19 activ inactive, sEH inh inactive, CYP2C19 inhib inactive and CYP2C9 inh inactive.
`Cc1ccc(CNC(=O)C2CC(c3ccccc3[N+](=O)[O-])=NO2)cc1` (stereo unspecified) gave CYP2C9 act inactive, sEH act inactive, CYP2C19 activ inactive, sEH inh inactive, CYP2C19 inhib inactive and CYP2C9 inh inactive.
For Cc1cc(Cl)ccc1NC(=S)NCCC(c1ccccc1)c1ccccc1 the results were CYP2C9 act inactive, sEH act inactive, CYP2C19 activ inactive, sEH inh inactive, CYP2C19 inhib 88 and CYP2C9 inh 85.
Screening Cc1ccc(-c2nc(CS(=O)CC(=O)NCc3ccccc3)c(C)o2)cc1 (stereo unspecified) returned CYP2C9 act inactive, CYP2C19 activ inactive, CYP2C19 inhib inactive and CYP2C9 inh inactive.
For Cc1cc(C)cc(N(CC(=O)NCc2cccnc2)S(C)(=O)=O)c1 the results were CYP2C9 act inactive, sEH act inactive, CYP2C19 activ inactive, sEH inh inactive, CYP2C19 inhib 64 and CYP2C9 inh inactive.
For CN(c1ccc(C(=O)NCCSCc2ccccc2)cc1)S(=O)(=O)c1ccccc1 the results were CYP2C9 act inactive, sEH act inactive, CYP2C19 activ inactive, sEH inh inactive, CYP2C19 inhib inactive and CYP2C9 inh 69.
Screening COc1ccc(NC(=O)NCc2cccnc2)cc1OC returned CYP2C9 act inactive, sEH act inactive, CYP2C19 activ inactive, sEH inh inactive, CYP2C19 inhib inactive and CYP2C9 inh inactive.
CC1(C)NC(=O)N(CCCOc2ccccc2Br)C1=O was read as CYP2C9 act inactive, sEH act inactive, CYP2C19 activ inactive, sEH inh inactive, CYP2C19 inhib 89 and CYP2C9 inh 57.
For Clc1ccc(OCc2nn3c(C4CCCCC4)nnc3s2)cc1 the results were CYP2C9 act inactive, sEH act inactive, CYP2C19 activ inactive, sEH inh inactive, CYP2C19 inhib inactive and CYP2C9 inh 90.
Screening CS(=O)(=O)N1CCCC(C(=O)NCc2ccccc2Cl)C1 (stereo unspecified) returned CYP2C9 act inactive, sEH act inactive, CYP2C19 activ inactive, sEH inh inactive, CYP2C19 inhib inactive and CYP2C9 inh inactive.
For O=C(Nc1ccccc1C(=O)N1CCN(c2ccccc2)CC1)c1ccco1 the results were CYP2C9 act inactive, sEH act inactive, CYP2C19 activ inactive, sEH inh inactive, CYP2C19 inhib 62.1 and CYP2C9 inh 56.9.
Screening COc1ccc(S(=O)(=O)n2nc(OC(=O)C3CCCCC3)cc2N)cc1 returned CYP2C9 act inactive, sEH act inactive, CYP2C19 activ inactive, sEH inh inactive, CYP2C19 inhib inactive and CYP2C9 inh inactive.
`O=C1N/C(=N/Nc2ccccc2)S/C1=C\c1ccccc1` gave CYP2C9 act inactive, sEH act inactive, CYP2C19 activ inactive, sEH inh inactive, CYP2C19 inhib 53 and CYP2C9 inh 67.
`CCOC(=O)c1c(C)n(-c2ccc(OC)cc2)c2c(C/C(C)=N/O)c(Br)c(OC)c(O)c12` gave CYP2C9 act inactive, sEH act inactive, CYP2C19 activ inactive, sEH inh inactive, CYP2C19 inhib inactive and CYP2C9 inh inactive.
`CCOc1ccc(N(CC(=O)Nc2ccccc2)S(C)(=O)=O)cc1` gave CYP2C9 act inactive, CYP2C19 activ inactive, CYP2C19 inhib 87.8 and CYP2C9 inh 70.0.
`COC(=O)C(Nc1ccccc1Cl)(c1cc(C)c(O)c(C)c1)C(F)(F)F` (stereo unspecified) gave CYP2C9 act inactive, sEH act inactive, CYP2C19 activ inactive, sEH inh inactive, CYP2C19 inhib 100 and CYP2C9 inh 99.
Screening COc1ccccc1CNC(=O)c1cc2c(s1)CS(=O)(=O)C2 returned CYP2C9 act inactive, CYP2C19 activ inactive, CYP2C19 inhib inactive and CYP2C9 inh inactive.
For CC(C)n1c2ccccc2c2nc3ccccc3nc21 the results were CYP2C9 act inactive, sEH act inactive, CYP2C19 activ inactive, sEH inh inactive, CYP2C19 inhib inactive and CYP2C9 inh inactive.
For O=C(CSc1nc2ccccc2nc1SCC(=O)N1CCCCC1)N1CCCCC1 the results were CYP2C9 act inactive, sEH act inactive, CYP2C19 activ inactive, sEH inh inactive, CYP2C19 inhib inactive and CYP2C9 inh 95.
For CC1(C)CC(=O)C=C(Nc2ccccc2NC(=O)c2cnccn2)C1 the results were CYP2C9 act inactive, sEH act inactive, CYP2C19 activ inactive, sEH inh inactive, CYP2C19 inhib inactive and CYP2C9 inh inactive.
Screening CN(C)C(CNC(=O)CSc1nnc(-c2ccco2)o1)c1ccccc1 (stereo unspecified) returned sEH act inactive and sEH inh inactive.
For CCOC(=O)c1nc(-c2ccccc2)oc1N(C)C the results were CYP2C9 act inactive, CYP2C19 activ inactive, CYP2C19 inhib inactive and CYP2C9 inh inactive.
Screening COc1ccccc1NC(=O)CSc1nnc(C)n1Cc1ccccc1 returned CYP2C9 act inactive, sEH act inactive, CYP2C19 activ inactive, sEH inh inactive, CYP2C19 inhib 52.3 and CYP2C9 inh inactive.
For O=C(CN1CCOCC1)OCCCc1ccccc1 the results were CYP2C9 act inactive, sEH act inactive, CYP2C19 activ inactive, sEH inh inactive, CYP2C19 inhib 66 and CYP2C9 inh inactive.
